Results from the supplement of paper PMC10338343.
± gives the standard deviation.

How the values were obtained:
[1] = tested on: MILI (PIWIL2) piRISC loaded with piRNA #1 (26 nt); test: pre-steady-state target cleavage rate (min^-1); guide: piRNA #1 5'p-UGAGGUAGUAGGUUGUAUAGUAUCCA; higher = faster piRNA-guided slicing of the target; settings: auxiliary factor: 500 nM mouse GTSF1
In short: (§1)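 The pre-steady-state cleavage rate came from a burst-and-steady-state fit to pooled data from three Cleave-'n-Seq trials, in which uncleaved targets were sequenced and normalised to depth and to weakly complementary targets. Each reaction held 0.1 nM transcribed, DNA-blocked target RNA library and 1 nM active affinity-purified piRISC carrying one synthetic guide, with or without 500 nM GTSF1 partner protein, in HEPES–potassium acetate buffer at 33 °C for 0–8 or 0–960 min. k3 was capped at 0.0001 min^-1.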

[2] = tested on: EfPiwi piRISC loaded with piRNA #1 (26 nt); test: pre-steady-state target cleavage rate (min^-1); auxiliary factor: 500 nM Ephydatia muelleri Gtsf1; guide: piRNA #1 5'p-UGAGGUAGUAGGUUGUAUAGUAUCCA; MIWI and MILI are mouse PIWI proteins and EfPiwi is from a freshwater sponge; tags in brackets are library labels; higher = faster piRNA-guided slicing of the target
In short: as §1

| Sequence | pre-steady-state target cleavage rate [1] | pre-steady-state target cleavage rate [2] |
| --- | --- | --- |
| GGAGUGGAUACUGAUACAACCUACUACCUCA | 0.144 ± 0.01 | 0.0129 ± 0.0062 |
| GGAGUGGAUACUAUACAAGCUACAACCUCA | 0.142 ± 0.014 | 0.00371 ± 0.0018 |
| GGAGAGGAUACUAUACAUCCAACUACCUCA | 0.0065 ± 0.0019 | 0.00419 ± 0.0022 |
| GGAGACCUAUCUAUACAACCUACUACCGCA | 0.174 ± 0.021 | 0.0051 ± 0.0049 |
| GGAGACGUUACUAUACAACCUACAACCUCA | 0.114 ± 0.015 | 0.00216 ± 0.0017 |
| GGAGUGCAAACUAUACAACCUACUACCUCA | 0.126 ± 0.012 | 0.00676 ± 0.0044 |
| GGAGAGGAUACUAUACAACCUAUACCUCA | 0.00606 ± 0.0021 | 0.00469 ± 0.0024 |
| GGAGAGGAUGACUAUACAACCUACUACCUCA | 0.0775 ± 0.015 | 0.01 ± 0.006 |
| GGAGACGAUACUAUACAACCUACUACGACA | 0.131 ± 0.022 | 0.0045 ± 0.0019 |
| GGAGACGAUACUAUUCAUCCUACUACCUCA | 0.264 ± 0.021 | 0.00763 ± 0.0036 |
| GGAGACCAUAGUAUACAACCUACUACCUGA | 0.0652 ± 0.012 | 0.00396 ± 0.0018 |
| GGAGAGGAUACUAUCAACCUACUACCUCA | 0.154 ± 0.01 | 0.0088 ± 0.0053 |
| GGAGAGGAUACUAUACAAGCUACUACGUCA | 0.19 ± 0.02 | 0.00403 ± 0.0018 |
| GGAGUGGAUACUAUAGAACCUACUACCUGA | 0.0453 ± 0.0088 | 0.00222 ± 0.0011 |
| GGAGAGGAUACUAUUCAACCAACUACCUCA | 0.00614 ± 0.0021 | 0.00354 ± 0.0021 |
| GGAGACGAUACUAUACAACCUACACCUCA | 0.00588 ± 0.0025 | 0.00474 ± 0.0027 |
| GGAGUGCAUACUAUACAUCCUACUACCUCA | 0.313 ± 0.015 | 0.0107 ± 0.0041 |
| GGAGUGGAUAUAUACAACCUACUACCUCA | 0.152 ± 0.01 | 0.0139 ± 0.0066 |
| GGAGUGGAAACUAUACAACCUACUACCACA | 0.129 ± 0.018 | 0.00336 ± 0.0029 |
| GGAGUGGAUUCUAUACAACCUACUACCUGA | 0.0905 ± 0.012 | 0.00261 ± 0.002 |

| Sequence | pre-steady-state target cleavage rate [1] | pre-steady-state target cleavage rate [2] |
| --- | --- | --- |
| GGAGACGAAACUAUACAACCUACUACGUCA | 0.0713 ± 0.022 | 0.00245 ± 0.0024 |
| GGAGAGGAUACUACUACAACCUACUACCUCA | 0.15 ± 0.016 | 0.00619 ± 0.0042 |
| GGAGACGAUACUAUACAACUACUACCUCA | 0.0571 ± 0.0061 | 0.00742 ± 0.0033 |
| GGAGUGGAUACUUUACAAGCUACUACCUCA | 0.192 ± 0.013 | 0.00397 ± 0.0024 |
| GGAGACGAUACUAUACAACUUACUACCUCA | 0.0232 ± 0.0039 | 0.0183 ± 0.0077 |
| GGAGACCAUACUAUACAACGUACUUCCUCA | 0.0304 ± 0.0072 | 0.00544 ± 0.0032 |
| GGAGAGGAUACUAUACAACACUACUACCUCA | 0.00372 ± 0.0023 | 0.00804 ± 0.0043 |
| GGAGUGGAUACUAUACACCUACUACCUCA | 0.0342 ± 0.0053 | 0.157 ± 0.056 |
| GGAGACCUACCUAUACAACCUACUACCUCA | 0.117 ± 0.026 | 0.0239 ± 0.012 |
| GGAGACGAUACUAUUCAACCUAGUACCUCA | 0.0492 ± 0.01 | 0.0035 ± 0.0018 |
| GGAGUGGAUACUAUUCAACCUACUACGUCA | 0.0439 ± 0.0069 | 0.00281 ± 0.0015 |
| GGAGACCUUACUAUACAACCUACUACGUGA | 0.137 ± 0.024 | 0.00535 ± 0.0036 |
| GGAGAGGAUACUAUACAACCUACUAACUCA | 0.0462 ± 0.014 | 0.00561 ± 0.0029 |
| GGAGACGAUAGUAUACAACCUAGUACCUCA | 0.0719 ± 0.011 | 0.00201 ± 0.0013 |
| GGAGUGGAUACUAUACGACCUACUACCUCA | 0.135 ± 0.0095 | 0.0922 ± 0.036 |
| GGAGACGUUAGUAUACAACCUACUACCUCA | 0.119 ± 0.013 | 0.00686 ± 0.0036 |
| GGAGUGGUAACUAUACAACCUACUACCUCA | 0.141 ± 0.016 | 0.0157 ± 0.0069 |
| GGAGAGGAAACUAUACAACCUACUACGUCA | 0.034 ± 0.011 | 0.00364 ± 0.0025 |
| GGAGACCAUAGAAUACAACCUACUACCUCA | 0.0281 ± 0.0057 | 0.00684 ± 0.0033 |
| GGAGACCAUACUAUACAACCUACUACUUCA | 0.189 ± 0.019 | 0.00607 ± 0.0024 |

| Sequence | pre-steady-state target cleavage rate [1] | pre-steady-state target cleavage rate [2] |
| --- | --- | --- |
| GGAGAGGAUACUAUACAACCUACUACCUAA | 0.125 ± 0.011 | 0.0131 ± 0.0058 |
| GGAGUGGAUACUAUAGAAGCUACUACCUCA | 0.19 ± 0.011 | 0.00277 ± 0.0019 |
| GGAGACCUUACUAUACAACCUACUACCCCA | 0.142 ± 0.021 | 0.00566 ± 0.0032 |
| GGAGACCUAACUAUACAACCUAGUUCCUCA | 0.00721 ± 0.0051 | 0.00297 ± 0.0025 |
| GGAGAGGAUACUAUACAUCCUUCUACCUCA | 0.0216 ± 0.0041 | 0.00362 ± 0.0026 |
| GGAGACGAUACUAUACAACCUACUAGCUCA | 0.11 ± 0.019 | 0.00381 ± 0.0011 |
| GGAGACCUAACAAUACAACCUACUACCUCA | 0.0822 ± 0.019 | 0.00868 ± 0.0037 |
| GGAGACCUAGCUAUACAACCUACUACCUCA | 0.0862 ± 0.027 | 0.00604 ± 0.0058 |
| GGAGUGGAUACUAUACAACCUACUACGUCA | 0.0515 ± 0.0063 | 0.00568 ± 0.0024 |
| GGAGACGAAUCUAUACAACCUACUACCUCA | 0.146 ± 0.015 | 0.0517 ± 0.018 |
| GGAGACGAUUCUAUACAACCUUCUACCUCA | 0.0216 ± 0.0072 | 0.00518 ± 0.0027 |
| GGAGACCAUACUAUACAACCUACUACGUCA | 0.116 ± 0.017 | 0.0053 ± 0.0015 |
| GGAGACGAUACUAUACAACCUACUACCUCG [g2:g24:cont:t1G] | 0.183 ± 0.014 | 0.115 ± 0.037 |
| GGAGACGAUUCUAUACUACCUACUACCUCA | 0.213 ± 0.011 | 0.00459 ± 0.0029 |
| GGAGACGAUACUAUGCAACCUACUACCUCA | 0.21 ± 0.014 | 0.0141 ± 0.0066 |
| GGAGUGGAUACUAUACAAGCUAGUACCUCA | 0.0743 ± 0.014 | 0.00287 ± 0.0014 |
| GGAGAGGAUACUAUAGAACCUACUACCACA | 0.0636 ± 0.0099 | 0.00261 ± 0.0014 |
| GGAGAGGAUACAAAACAACCUACUACCUCA | 0.128 ± 0.013 | 0.00656 ± 0.0047 |
| GGAGUGGACUACUAUACAACCUACUACCUCA | 0.156 ± 0.01 | 0.0107 ± 0.0041 |
| GGAGAGCAUACUAUACUACCUACUACCUCA | 0.195 ± 0.016 | 0.00584 ± 0.0027 |
